# PubChem BioAssay
# Active and inactive are the calls of the source. Unless noted, how the calls were made is not given here.
# Key:
# [1] = resazurin metabolic signal in HepG2 cells – cell-based, resazurin fluorescence, 24 h, PK04 Diversity Set, profiling panel (AID 1172); details: HepG2 viability, higher = more signal
# [2] = budding yeast growth changes without added modifier – OD600, strain BY4716, 24 h, basal condition, primary screen (AID 1173); details: S. cerevisiae BY4716 growth, OD600, 24 h; higher = more signal, called active from +8 up or from −8 down
# [3] = viability profiling in MM1S myeloma cells – cell-based, resazurin fluorescence, basal, 24 h, PK04 Diversity Set, profiling panel (AID 1174); details: higher = more signal, called active from +8 up or from −8 down;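 further: MM1S multiple myeloma cell line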
# [4] = biological target: Dihydroorotate dehydrogenase (quinone), mitochondrial (Plasmodium falciparum (isolate 3D7)) (UniProt Q08210); assay: inhibition of P. falciparum DHODH – biochemical, C-terminal His tag, absorbance 600 nm, primary screen (AID 1175); details: PfDHODH enzyme, DCIP absorbance 600 nm; higher = more signal, called active from +8 up or from −8 down;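 further: recombinant parasite enzyme with a five histidine tag at its C terminus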
# Sequence of Dihydroorotate dehydrogenase (quinone), mitochondrial (Plasmodium falciparum (isolate 3D7)) (Q08210 whole entry, looked up): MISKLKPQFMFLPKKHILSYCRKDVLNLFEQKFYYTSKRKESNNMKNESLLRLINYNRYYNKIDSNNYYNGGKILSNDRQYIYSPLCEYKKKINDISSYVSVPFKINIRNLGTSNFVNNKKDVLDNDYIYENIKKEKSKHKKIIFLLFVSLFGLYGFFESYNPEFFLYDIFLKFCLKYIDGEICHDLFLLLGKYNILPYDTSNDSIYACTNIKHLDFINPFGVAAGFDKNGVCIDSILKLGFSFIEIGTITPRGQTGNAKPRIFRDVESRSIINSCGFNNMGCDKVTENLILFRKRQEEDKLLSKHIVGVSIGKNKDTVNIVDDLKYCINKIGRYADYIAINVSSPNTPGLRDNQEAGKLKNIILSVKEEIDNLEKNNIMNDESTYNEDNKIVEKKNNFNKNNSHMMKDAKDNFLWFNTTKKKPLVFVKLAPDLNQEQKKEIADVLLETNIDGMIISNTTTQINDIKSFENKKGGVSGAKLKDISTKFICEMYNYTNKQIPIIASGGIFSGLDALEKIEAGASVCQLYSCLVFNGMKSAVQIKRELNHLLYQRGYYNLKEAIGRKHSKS
# [5] = inhibition of PAO1 biofilm formation – strain PAO1, LB-PBS medium, absorbance 600 nm, primary screen (AID 1176); details: P. aeruginosa PAO1 growth/biofilm, A600, 12 h; higher = more signal
# [6] = growth modulation of vineyard yeast isolate – strain RM11-1a, OD600, basal, 24 h, primary screen (AID 1177);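 further: cultures grown under basal conditions with no added stressor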; details: S. cerevisiae RM11-1a growth, OD600, 24 h; higher = more signal, called active from +8 up or from −8 down
# [7] = growth of efflux-deficient E. coli DRC39 – strain DRC39, OD650, 24 h, E. coli filamentation inducers, primary screen (AID 1178);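 further: growth measured as culture turbidity by optical density at 650 nm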; details: E. coli DRC39 acrAB, higher = more signal, called active from +8 up or from −8 down
# [8] = growth of efflux-deficient E. coli DRC39 – strain DRC39, OD650, 48 h, E. coli filamentation inducers, primary screen (AID 1179);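 further: screen aims at cell division blockers that make cells filament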; details: E. coli DRC39 delta-acrAB growth, higher = more signal, called active from +8 up or from −8 down
# [9] = viability profiling in RPMI8226 myeloma cells – cell-based, resazurin fluorescence, basal, 24 h, PK04 Diversity Set, profiling panel (AID 1180); details: higher = more signal;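 further: RPMI8826 multiple myeloma cell line at 5000 cells per well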
# [10] = biological target: E3 ubiquitin-protein ligase XIAP (Homo sapiens) (UniProt P98170); assay: small molecules binding XIAP protein – biophysical, small-molecule microarray, fluorescence 635 nm, primary screen (AID 1181); details: higher = more signal;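 further: score merges 667 nm emission and signal to noise over triplicate slides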
# Sequence of E3 ubiquitin-protein ligase XIAP (Homo sapiens) (P98170 whole entry, looked up, the tested form may be a part): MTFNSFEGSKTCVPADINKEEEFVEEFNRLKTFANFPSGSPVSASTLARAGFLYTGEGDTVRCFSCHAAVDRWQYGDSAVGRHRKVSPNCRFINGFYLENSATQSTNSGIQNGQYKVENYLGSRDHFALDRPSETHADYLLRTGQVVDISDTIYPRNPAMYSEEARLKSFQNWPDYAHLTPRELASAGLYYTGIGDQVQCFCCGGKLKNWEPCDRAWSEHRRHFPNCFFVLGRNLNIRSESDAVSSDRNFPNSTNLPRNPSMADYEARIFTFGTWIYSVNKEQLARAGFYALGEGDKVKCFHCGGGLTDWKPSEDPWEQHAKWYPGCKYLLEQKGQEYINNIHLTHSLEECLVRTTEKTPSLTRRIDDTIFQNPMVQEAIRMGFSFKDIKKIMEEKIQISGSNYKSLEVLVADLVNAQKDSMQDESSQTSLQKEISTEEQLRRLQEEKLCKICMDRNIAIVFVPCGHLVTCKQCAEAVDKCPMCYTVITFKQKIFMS
# [11] = tested on: XIP peptide (Xip251-270) binding; assay: XIP fragment 251-270 binding compounds – biochemical, small-molecule microarray, fluorescence 635/667 nm, 0.1 µg/mL protein, primary screen (AID 1182); details: fluorescent protein binding, 635 nm, higher = more signal, called active from +8 up or from −8 down
# XIP peptide (Xip251-270) = assay: compounds binding XIP fragment 251-270 – biochemical, small-molecule microarray, fluorescence 635/667 nm, 0.5 µg/mL protein, primary screen (AID 1183); details: fluorescence 635 nm, higher = more signal
# [12] = blood-stage malaria parasite viability loss – strain 3D7, DAPI fluorescence, 100 nL, primary screen (AID 1184);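 further: parasites grown inside human red blood cells in medium with human serum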; details: P. falciparum 3D7 growth, 3 d, higher = more signal
# [13] = biological target: Homeobox protein Hox-A13 (Mus musculus) (UniProt Q62424); assay: disruptors of Hoxa13 oligonucleotide interaction – biochemical, fluorescence polarization, labeled oligonucleotide, primary screen (AID 1185); details: Hoxa13:DNA binding, 15 min, higher = more signal, called active from +8 up or from −8 down
# Sequence of Homeobox protein Hox-A13 (Mus musculus) (Q62424 whole entry, looked up): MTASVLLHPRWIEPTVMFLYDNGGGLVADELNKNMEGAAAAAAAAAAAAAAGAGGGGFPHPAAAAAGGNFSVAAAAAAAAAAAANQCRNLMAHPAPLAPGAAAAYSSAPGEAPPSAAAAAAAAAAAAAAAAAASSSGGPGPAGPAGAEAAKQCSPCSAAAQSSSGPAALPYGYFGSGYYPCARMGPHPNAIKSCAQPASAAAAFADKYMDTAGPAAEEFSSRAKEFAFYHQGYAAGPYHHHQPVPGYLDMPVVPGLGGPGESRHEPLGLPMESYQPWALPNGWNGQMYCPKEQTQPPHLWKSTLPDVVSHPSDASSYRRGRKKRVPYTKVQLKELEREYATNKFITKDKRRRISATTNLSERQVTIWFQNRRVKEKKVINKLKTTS
# [14] = blockers of DNA damage checkpoint Chk1 activation – imaging, HeLa, hydroxyurea, phospho-Chk1 antibody, percent positive cells, primary screen (AID 1186); details: hydroxyurea-induced phospho-Chk1 immunofluorescence imaging, higher = more signal
# [15] = blockers of DNA damage checkpoint Chk1 activation – imaging, HeLa, hydroxyurea, phospho-Chk1 nuclear intensity, primary screen (AID 1187); details: hydroxyurea-induced phospho-Chk1 immunofluorescence imaging, higher = more signal
SMILES,z-score [1],z-score [2],z-score [3],composite z-score [4],z-score [5],z-score [6],z-score [7],z-score [8],z-score [9],composite z-score [10],composite z-score [11],composite z-score (XIP peptide (Xip251-270)),z-score [12],z-score [13],z-score [14],z-score [15]
O=C1c2ccccc2[C@@]2(Cc3ccccc3N(Cc3ccccc3)C2=O)[C@H](c2ccc(CO)cc2)N1Cc1ccccc1,-0.739,-0.773 (inactive),-0.851 (inactive),-2.87 (inactive),0.0714 (inactive),-0.153 (inactive),-0.0466 (inactive),-0.0261 (inactive),-0.982,-0.0525,-0.348 (inactive),-0.283,1.37,-0.928 (inactive),0.306 (inactive),0.435 (inactive)
CC(C)(C)N1CC=CC23O[C@@H]4/C=C\CCCOC(=O)C4[C@H]2C(=O)N(CCCCCCO)[C@@H]3C1=O (stereo partly drawn),0.232,-0.584 (inactive),0.702 (inactive),-1.58 (inactive),1.2 (inactive),-1.13 (inactive),-0.11 (inactive),0.602 (inactive),1.06,-0.0795,0.956 (inactive),0.346,-0.136,-4.63 (inactive),0.114 (inactive),1.32 (inactive)
C=CCOC(=O)[C@H]1[C@@H]2C(=O)O[C@@H](c3ccccc3)[C@@H](c3ccccc3)N2[C@@H](c2ccc(OCCOC(=O)[C@@H]3C[C@@H]4C(=O)N[C@@H](Cc5ccccc5)C(=O)N4[C@@H]3c3ccc(O)cc3)cc2)[C@]12C(=O)Nc1ccccc12,-0.648,1.45 (inactive),-0.292 (inactive),-0.139 (inactive),3.66 (inactive),0.818 (inactive),-0.631 (inactive),-0.282 (inactive),-0.309,0.144,0.819 (inactive),0.743,-1.83,1.86 (inactive),-0.287 (inactive),-0.584 (inactive)
CCCCC(O)C1C=CC2C(=O)N(C)C(=O)C2N1Nc1ccccc1 (stereo not drawn),-1.63,0.216 (inactive),-1.39 (inactive),0.957 (inactive),1.22 (inactive),1.53 (inactive),-0.867 (inactive),-0.618 (inactive),-1.5,0.0742,-0.141 (inactive),0.0092,-0.286,-4.23 (inactive),0.342 (inactive),-0.0493 (inactive)
CCc1cccc(NC(=O)O[C@H]2[C@H](OC(=O)Nc3ccc4c(c3)OCO4)[C@H](OC(=O)Nc3ccc4c(c3)OCO4)[C@@H](OC)O[C@@H]2CO)c1,-0.585,0.613 (inactive),-1.44 (inactive),-1.12 (inactive),0.317 (inactive),1.97 (inactive),1.65 (inactive),0.853 (inactive),-1.47,-0.184,2.3 (inactive),0.791,-2.26,-9.9 (active),-0.392 (inactive),-0.0612 (inactive)
C=CCC(OC(C)=O)[C@@H]1[C@@H](N(Cc2cc3ccccc3o2)C(=O)Cc2ccc(OC)cc2)c2cc(OCCCO)ccc2N1C(=O)Cc1ccc2ccccc2c1 (stereo partly drawn),-1.22,-0.379 (inactive),0.499 (inactive),0.65 (inactive),-0.17 (inactive),0.101 (inactive),-0.529 (inactive),-0.94 (inactive),-0.216,0.308,-0.324 (inactive),-0.375,-2.15,-1.62 (inactive),0.405 (inactive),0.517 (inactive)
CC(C)CNC(=O)[C@@H]1c2ccccc2C(=O)N(CC23CC4CC(CC(C4)C2)C3)[C@H]1c1ccc(CO)cc1,0.82,-1.17 (inactive),1.93 (inactive),-0.42 (inactive),-0.397 (inactive),-0.0966 (inactive),0.256 (inactive),0.339 (inactive),0.281,-0.13,0.41 (inactive),0.613,-2.11,-3.84 (inactive),-0.282 (inactive),-0.0264 (inactive)
C=C(CCCC)C(=O)CC[C@H](OC(C)=O)c1ccccc1OCCO,-1.32,-2.49 (inactive),-2.2 (inactive),-0.573 (inactive),-1.24 (inactive),0.0549 (inactive),-1.17 (inactive),-1.1 (inactive),-2.13,-0.0696,0.551 (inactive),0.439,-2.52,-5.49 (inactive),-0.384 (inactive),0.126 (inactive)
C=CCOC(=O)[C@H]1[C@@H]2C(=O)O[C@@H](c3ccccc3)[C@@H](c3ccccc3)N2[C@@H](c2ccc(OCCOC(=O)[C@H]3C[C@H]4C(=O)NCC(=O)N4[C@H]3c3ccc(O)cc3)cc2)[C@]12C(=O)Nc1ccc(I)cc12,0.0134,1.27 (inactive),0.478 (inactive),0.383 (inactive),2.83 (inactive),1.7 (inactive),0.157 (inactive),0.987 (inactive),0.642,-0.0351,-0.256 (inactive),0.7,-1.83,2.46 (inactive),-1.06 (inactive),-1.08 (inactive)
COCCOC(=O)N1C(=O)[C@@]2(c3ccccc31)[C@H](C(N)=O)[C@H]1C(=O)O[C@H](c3ccccc3)[C@H](c3ccccc3)N1[C@@H]2c1ccc(OCCO)cc1,1.35,1.75 (inactive),0.671 (inactive),-0.525 (inactive),-0.108 (inactive),1.96 (inactive),0.755 (inactive),0.094 (inactive),0.7,0.109,0.675 (inactive),0.638,0.0624,-4.49 (inactive),0.114 (inactive),-0.0135 (inactive)
CC1CC/C=C\[C@H]2OC34C=CCN(c5ccc(Cl)cc5)C(=O)[C@H]3N(CCCO)C(=O)[C@]4(C)C2C(=O)O1 (stereo partly drawn),-1.08,1.44 (inactive),-0.198 (inactive),1.44 (inactive),-0.897 (inactive),0.941 (inactive),-0.699 (inactive),-0.801 (inactive),-0.208,-0.151,0.412 (inactive),0.861,0.4,-4.75 (inactive),-0.226 (inactive),0.117 (inactive)
CO[C@H]1O[C@H](CO)[C@@H](OC(=O)Nc2ccccc2)[C@@H]2OC(=O)[C@H](Cc3ccccc3)C/C=C/C[C@@H](Cc3ccccc3)C(=O)O[C@@H]12,-1.41,0.411 (inactive),-3.52 (inactive),-1.69 (inactive),0.385 (inactive),0.887 (inactive),1.04 (inactive),1.99 (inactive),-2.26,0.288,1.5 (inactive),0.539,-1.42,-2.64 (inactive),-0.62 (inactive),-0.628 (inactive)
CCCC=C(CCC)[C@@H](NC(=O)c1ccco1)c1ccc(C(=O)OC)cc1,3.5,1.39 (inactive),1.12 (inactive),-0.0216 (inactive),-0.387 (inactive),1.67 (inactive),-0.422 (inactive),-0.245 (inactive),-2.8,0.251,0.192 (inactive),0.585,-0.465,-1.4 (inactive),-0.125 (inactive),-0.17 (inactive)
CCOC(=O)C[C@H]1[C@H](OC(=O)c2ccc(-c3ccccc3)cc2)[C@@H](NC(=O)CC(C)C)c2cc(OCCCO)ccc2N1C(=O)Cc1ccc(OC)cc1,-0.378,0.605 (inactive),-0.38 (inactive),0.423 (inactive),0.35 (inactive),-0.154 (inactive),-0.181 (inactive),-0.12 (inactive),-0.306,-0.274,0.364 (inactive),-0.0598,-0.0881,-2.68 (inactive),0.568 (inactive),0.254 (inactive)
CO[C@H]1O[C@H](CO)[C@@H](OC(=O)Nc2ccc3c(c2)OCO3)[C@@H]2OC(=O)[C@@H](Cc3ccccc3)C/C=C/C[C@H](Cc3ccccc3)C(=O)O[C@@H]12,-1.37,0.904 (inactive),-2.59 (inactive),-0.675 (inactive),0.509 (inactive),2.14 (inactive),0.307 (inactive),0.312 (inactive),-1.38,0.785,0.462 (inactive),0.692,-0.967,-8.19 (active),-0.508 (inactive),-0.215 (inactive)
COC(=O)[C@@]1(Cc2ccc(OC)cc2)[C@@H]2[C@@H](CC(=O)[C@H]2CC(=O)C(=O)N2CCCC2)CN1C(=O)c1ccccc1,-0.437,0.442 (inactive),-0.526 (inactive),-0.448 (inactive),0.274 (inactive),-0.148 (inactive),-0.415 (inactive),-0.394 (inactive),-1.57,-0.01,0.506 (inactive),0.807,-0.937,-2.95 (inactive),-0.961 (inactive),-1.03 (inactive)
C=CCN1C(=O)[C@]2(O[C@H](CCn3cc([C@H](O)c4ccccc4)nn3)[C@@H]([Si](C)(C)c3ccc(OC)cc3)[C@@H]2C)c2cc(N3C(=O)c4cccc5cccc3c45)ccc21,-1.1,0.0523 (inactive),-2.78 (inactive),0.739 (inactive),1.69 (inactive),0.88 (inactive),0.908 (inactive),0.591 (inactive),-3.61,0.0435,0.767 (inactive),0.312,-2.75,-3.64 (inactive),-0.65 (inactive),-0.164 (inactive)
CN(C)CCCNC(=O)[C@@]1(Cc2ccccc2I)c2ccccc2C(=O)N(Cc2ccccc2)[C@H]1c1ccc(CO)cc1,-3.78,-3.24 (inactive),-0.892 (inactive),-0.19 (inactive),0.292 (inactive),0.209 (inactive),0.0574 (inactive),0.252 (inactive),-1.89,0.24,0.869 (inactive),0.828,-2.21,-0.783 (inactive),0.22 (inactive),0.276 (inactive)
